High-throughput results (PubChem BioAssay)
GPR151 activ – activators of human GPR151, primary screen, cell-based, PathHunter beta-arrestin, luminescence. G-protein coupled receptor 151 (Homo sapiens), Q8TDV0. PathHunter beta-arrestin GPR151 cells. activation, % at 11.2 µM. actives 1% (n = 650,000). AID 1508602, 2020; in the data active = activation above about 4.9%
FBW7 act – FBW7 E3 ligase activators, primary screen, biochemical, AlphaScreen, human | F-box/WD repeat-containing protein 7 (Homo sapiens), Q969H0 | AlphaScreen FBW7–phospho-cyclin E peptide binding, activator screen | normalized activity (activation), % at 26.1 µM | actives 0.13% (n = 650,000) | AID 1259310, 2017; in the data active = normalized activity above about 1.9%;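 also: purified mutant Fbw7 with reduced substrate affinity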
MITF inh – MITF inhibitors, primary screen, biochemical, AlphaScreen, human | Microphthalmia-associated transcription factor (Homo sapiens), O75030 | AlphaScreen MITF homodimerization, bead proximity signal | inhibition, % at 2.6 µM | actives 0.91% (n = 650,000); in the data active = inhibition above about 50%
Target sequence (O75030 whole entry, looked up): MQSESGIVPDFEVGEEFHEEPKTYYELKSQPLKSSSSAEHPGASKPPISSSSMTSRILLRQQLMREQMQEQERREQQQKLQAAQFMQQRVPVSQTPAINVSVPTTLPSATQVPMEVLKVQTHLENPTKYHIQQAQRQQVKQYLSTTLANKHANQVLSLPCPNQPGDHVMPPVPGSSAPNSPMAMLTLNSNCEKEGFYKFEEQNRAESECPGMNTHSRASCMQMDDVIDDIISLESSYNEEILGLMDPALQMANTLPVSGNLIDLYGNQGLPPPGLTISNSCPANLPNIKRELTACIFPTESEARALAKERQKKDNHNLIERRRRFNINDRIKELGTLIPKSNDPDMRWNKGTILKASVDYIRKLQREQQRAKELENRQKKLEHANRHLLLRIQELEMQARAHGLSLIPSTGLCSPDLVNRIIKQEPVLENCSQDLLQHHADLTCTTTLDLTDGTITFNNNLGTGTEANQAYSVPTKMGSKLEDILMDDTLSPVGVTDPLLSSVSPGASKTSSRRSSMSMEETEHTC
TEAD-YAP block – TEAD-YAP interaction inhibition, primary screen, TEAD-YAP interaction inhibitor project, luminescence, HEK-TIYL cells. TEAD-Gal4/YAP UAS-luciferase luminescence. inhibition, % at 9.12 µM. actives 1.4% (n = 640,000). AID 1259422, 2018; in the data active = inhibition above about 32%
A number is an active result; n = inactive; ! = not confirmed by another sample. In the library only some 3.5% were active in any assay of this set; here they are far more common.

SMILES	GPR151 activ	FBW7 act	MITF inh	TEAD-YAP block
C=CC1=C(C)C2=CC3=NC(=C(CC(=O)[O-])C4=NC(=C(C)C4=C([O-])[O-])C=c4[n-]c(c(C)c4CC)=CC1=N2)C(CCC(=O)[O-])C3C.C=CC1=C(C)C2=CC3=NC(=C(CC(=O)[O-])C4=NC(=C(C)C4=C([O-])[O-])C=c4[n-]c(c(C)c4CC)=CC1=N2)C(CCC(=O)[O-])C3C.[Cu+2].[Na+].[Na+].[Na+] (stereo not drawn)	n	n	60.3	n
Cc1cc(=O)n2nc(N3CCC(C(=O)NCc4ccccc4Cl)CC3)sc2n1	n	n	n	n
Cc1cc(=O)[nH]c2nnc(SCC(=O)NCc3ccc4c(c3)OCO4)n12	n	n	n	n
O=[N+]([O-])c1cccc(NC(c2ccco2)c2ccc3cccnc3c2O)c1 (stereo not drawn)	n	n	82.2	74.6
Cc1occc1C(=O)Nc1cccc(Cl)c1C	n	n	n	n
COCCNC(=O)c1ccc(CNC(=O)c2ccc3c(c2)OCO3)cc1	n	n	n	n
COc1ccc(OC)c(NC(=O)CN2C(=O)CC(c3ccco3)Sc3ccccc32)c1 (stereo not drawn)	n	n	n	n
COc1ccc(Br)cc1S(=O)(=O)N1CCCN(S(=O)(=O)c2cc(Br)ccc2OC)CC1	n	n	n	n
CC(=O)Nc1ccc(S(=O)(=O)N(C)CC(=O)NNc2c(F)c(F)cc(F)c2F)cc1	n	n	n	n
O=C(c1ccc(NS(=O)(=O)c2cccs2)cc1)N1CCc2ccccc2C1	n	n	n	n
COc1cccc(CCNC(=O)C2CC23CCN(C(=O)CC2=CCCCC2)CC3)c1 (stereo not drawn)	n	n	n	n
CCOC(=O)c1cccc(Nc2cc(C)nc3c(C)cc(C)cc23)c1	n	n	n	n
Cc1nc2nc[nH]n2c(=O)c1NS(=O)(=O)c1ccc(F)cc1	n	n	n	n
CC(=O)Nc1cccc(NC(=O)c2cc(-c3ccc(C)o3)nc3ccccc23)c1	n	n	n	n
C=CCn1c(SCC(=O)Nc2nccs2)nnc1-c1ccccc1O	n	n	n	60.8
CC(=O)Nc1ccc(NC(=O)c2ccccc2)c(C)c1	n	12	n	n
CCOC(=O)c1cc2c(=O)n3ccccc3nc2n(CCOC)c1=NC(=O)C1CCCCC1	n	n	n	37
CNc1nc(Nc2ccc(OC)cc2)c2nccnc2n1	n	2.9	n	n
CCc1ccccc1NC(=S)N(CCCN1CCC(C)CC1)Cc1cccs1	n	n	n	n
Oc1ccc(Nc2nccn3c(-c4ccsc4)cnc23)cc1	n	n	n	37.0
CCCCc1ccc(NS(=O)(=O)N(C)C)cc1	n	n	n	n
O=C(O)CCCN1C(=O)/C(=C/c2ccc(O)cc2)SC1=S	n	n	n	75.4
CC(C)C(CO)Nc1nccn2c(-c3cccc(NS(C)(=O)=O)c3)cnc12 (stereo not drawn)	n	n	n	55
O=c1c(-c2ccc(Cl)cc2)coc2cc(O)ccc12	n	n	n	n
COC(=O)c1c(-c2ccc(C)c(C)c2)csc1NC(=O)/C=C/C(=O)O	n	n	n	33
SMILES	GPR151 activ	FBW7 act	MITF inh	TEAD-YAP block
COc1ccc2nc(N(CCN(C)C)C(=O)CCc3ccccc3)sc2c1	n	n	n	n
CCOc1ccc(CN2CCN(c3ccccn3)CC2)cc1	n	n	n	n
COc1ccc(-c2cccc3cnc(NC4CCC(C(=O)N5CCCC5)CC4)nc23)cc1F (stereo not drawn)	n	n	n	83!
O=C(Cn1c(=O)n(Cc2ccccc2)c(=O)c2cccnc21)Nc1cccc(Cl)c1	n	n	n	n
CN(C)S(=O)(=O)c1ccc(C(=O)N=c2sc3cc(F)ccc3n2C)cc1	n	n	n	n
O=C(OC(c1ccccc1)c1nccc2ccccc12)c1ccccc1 (stereo not drawn)	n	n	n	72
COc1ccc(Cl)cc1C(=O)N1CCN(c2ccccc2OC)CC1	n	n	n	54.4
CCNC(=O)CN(c1cc(C(F)(F)F)ccc1Cl)S(C)(=O)=O	n	n	n	n
CS(=O)(=O)c1ccc(Sc2nc3ccccc3s2)c([N+](=O)[O-])c1	n	n	n	64
COc1cc(C)c(S(=O)(=O)N2CCc3ccccc32)cc1C	n	n	n	50.4
CCOc1ccccc1N(C)C(=O)c1cc2c(=O)oc3ccccc3c2s1	n	n	n	n
CC(C)N(CCNc1nc(Nc2ccccn2)nc2c1ncn2-c1ccsc1)C(C)C	n	n	n	n
Cc1c(C(=O)Nc2cccc(C(=O)O)c2)cccc1[N+](=O)[O-]	n	3.5	n	n
CCOc1ccc(CC(=O)NCc2ccccc2)cc1	n	n	n	37
COc1cccc(/C=N/NC(=O)CCC(=O)Nc2ccc(F)cc2)c1	n	n	n	n
CCn1c(=O)cc(SCC(=O)NCc2ccc(F)cc2)c2ccccc21	n	n	n	45
O=C(CN1CCOCC1)Nc1ccc(OCc2ccccc2)cc1	n	n	n	33
CN(C)C(=O)C(=O)Nc1ccc(Cl)c(C(=O)N2CCC(Oc3ccc(Cl)cn3)CC2)c1	n	n	n	48
CC(=O)Nc1ccc(Nc2nc(Nc3ccncc3)nc3c2ncn3-c2ccccc2)cc1	n	3.4	n	45
CCN(Cc1ccncc1)C1CCN(c2ccc(CC(=O)NCc3ccccc3)cc2)CC1	n	n	n	41
CCOc1ccc(N=Cc2sc3ccccc3c2O)cc1	n	n	n	88
Cc1cc(=O)oc2cc(OC(=O)c3ccco3)ccc12	n	n	n	n
CC(=O)c1ccc2c(c1)[C@@H]1C=CC[C@@H]1[C@H](c1ccc(C(=O)O)cc1)N2	n	n	62	n
O=C(Nc1ccc(O)cc1)c1ccc(N2C(=O)c3cccc([N+](=O)[O-])c3C2=O)cc1	n	n	n	35
COc1ccc(/C=C2/C(=O)NC(=O)N(Cc3ccco3)C2=O)cc1C	n	n	59	n
SMILES	GPR151 activ	FBW7 act	MITF inh	TEAD-YAP block
Cc1ccc2nc(-c3ccc(SCC(N)=O)nc3)[nH]c2c1	n	n	n	53
CCc1c(C)sc(NC(=O)C2C3C=CC(C3)C2C(=O)O)c1C(=O)OC(C)C (stereo not drawn)	n	n	n	64
CCN1CCN(c2nc3c(c(=O)n(C)c(=O)n3C)n2C(C)C)CC1	n	n	n	n
O=C(Nc1ccc2c(c1)N(C(=O)C1CCCO1)CC2)c1cc2ccccc2oc1=O (stereo not drawn)	n	n	n	57.4
COc1oc(-c2ccc(C)cc2)nc1C(F)(F)F	n	n	n	n
COc1cccc(NC(=O)c2cc([N+](=O)[O-])ccc2Cl)c1	n	n	n	n
Cc1cccc(NC(=O)c2cc3ccccc3oc2=O)c1	n	n	n	n
COc1ccc(CCNc2nc(SCC(=O)N3CCN(c4ccccc4OC)CC3)nc3ccccc23)cc1OC	n	n	n	34.4
O=C1NN(c2ccc(Cl)cc2)C(=O)/C1=C/c1ccc(Br)c([N+](=O)[O-])c1	n	n	n	n
CC(C)(C)c1ccc(/C=N/NC(=O)c2ccncc2)cc1	n	n	n	n
